# Shown are actives, neighbours in structure and some others; about 2.2% of the full set was active somewhere.
# CHRM1 antagonist: blocks human M1 muscarinic receptor. CHO-K1 hM1, Fluo-8 calcium fluorescence, ACh EC80 antagonist. actives 1.3% (n = 360,000). P11229. inhibition, % at 3 µM;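 active = percent inhibition above its own plate's cutoff, namely the mean of that plate's compound wells plus 3 SD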;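 also: peak over basal fluorescence ratio during 140 s after agonist addition; 0% = ACh EC80 plus DMSO and 100% = DMSO alone without agonist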
# CHRM1 agonist: activates human CHRM1 receptor. actives 0.33% (n = 360,000). AID 588814. activation, % at 3 µM. P11229. CHO-K1 hM1, Fluo-8 calcium fluorescence, agonist mode; 0% DMSO, 100% acetylcholine EC100;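 active = activation above the run's mean compound activation plus 3 SD, cut at about 16% in these data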;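 also: peak over basal fluorescence ratio within a 140 s kinetic read after compound addition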
# M4 ag: agonists of human muscarinic M4 receptor (CHRM4) | AID 624127 | activation, % at 3 µM | CHO-K1 hM4/Gqi5, Fluo-8 calcium fluorescence; vehicle 0%, full acetylcholine response 100% | actives 0.14% (n = 360,000) | P08173;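 active = activation above the run mean over all test wells plus 3 SD, cut at about 32% in these data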;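 also: peak over basal fluorescence ratio per well then scaled between controls; 0% = DMSO wells and 100% = acetylcholine at EC100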
# Target sequence (P08173 whole entry, looked up): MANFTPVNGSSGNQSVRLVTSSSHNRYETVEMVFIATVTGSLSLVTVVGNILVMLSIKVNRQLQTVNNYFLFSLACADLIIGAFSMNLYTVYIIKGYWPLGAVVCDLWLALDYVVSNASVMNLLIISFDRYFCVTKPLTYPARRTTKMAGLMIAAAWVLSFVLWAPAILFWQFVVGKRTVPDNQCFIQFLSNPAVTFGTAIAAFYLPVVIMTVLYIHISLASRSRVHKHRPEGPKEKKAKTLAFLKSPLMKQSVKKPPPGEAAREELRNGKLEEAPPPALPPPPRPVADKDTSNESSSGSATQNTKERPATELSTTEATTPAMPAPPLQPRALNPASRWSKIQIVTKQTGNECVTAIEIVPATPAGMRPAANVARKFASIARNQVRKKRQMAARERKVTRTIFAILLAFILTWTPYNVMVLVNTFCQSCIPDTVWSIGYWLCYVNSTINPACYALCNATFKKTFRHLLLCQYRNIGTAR
# CHRM4 PAM: CHRM4 positive allosteric modulation; P08173; CHO-K1 hM4/Gqi5, Fluo-8 calcium fluorescence, ACh EC20; 0% = ACh EC20, 100% = maximal ACh; activation, % at 3 µM; actives 0.4% (n = 360,000);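 active = activation above its plate's cutoff, the mean activation of sample wells plus 3 SD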
# CHRM1 PAM: potentiates human M1 receptor response to acetylcholine. CHO-K1 hM1, Fluo-8 calcium fluorescence, ACh EC20; 0% = ACh EC20, 100% = maximal ACh. activation, % at 3 µM. actives 0.088% (n = 360,000). AID 588819; in the data active = activation above about 19%, passing the limit was not always enough
# M4 antag: antagonists of human muscarinic M4 receptor (CHRM4). CHO-hM4 cells, ACh EC80, Fluo-8 calcium fluorescence. actives 0.73% (n = 360,000). inhibition, % at 3 µM. P08173;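 active = inhibition above its plate's cutoff, the mean inhibition of sample wells plus 3 SD, cut at about 27% in these data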;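 also: 0% = acetylcholine EC80 with DMSO and 100% = DMSO without agonist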
# * marks the source's active call; other numbers are inactive results.
SMILES,CHRM1 antagonist,CHRM1 agonist,M4 ag,CHRM4 PAM,CHRM1 PAM,M4 antag
NC(=O)CC(NC(=O)Cc1cccc2ccccc12)c1ccc(N2CCC(N3CCCCC3)CC2)c([N+](=O)[O-])c1 (stereo not given),-3,-9,-1,3,-2,-12
Cc1cccc(N2C(S)=C(C#N)C(=O)NC23CCCCC3)c1,-3,-1,1,10,5,-13
Cc1nc(N)c(Cc2ccc(Cl)cc2Cl)c(N)n1,32,1,36*,-18,-27,20
CCN(CC)CCCNc1nc2cc(OC)c(OC)cc2c2nc(-c3cccnc3)nn12,-9,-3,0,-4,9,10
COc1c(Cl)cc(C(=O)NCc2ccco2)cc1Cl,-12,-3,0,2,3,-4
CC(=O)NCCC(=O)Nc1nc(-c2c[nH]c3ccccc23)cs1,-7,-4,1,16*,6,-20
CCCn1c(N)c(C(=O)CSc2nnc3ccccn23)c(=O)n(C)c1=O,-6,-3,2,27*,5,0
COc1ccccc1CNC(=O)Nc1nc(C(N)Cc2ccc(Cl)cc2)cs1 (stereo not given),3,-1,15,-4,3,27*
OCCC1CN(Cc2cnc(N3CCCC3)s2)CCN1Cc1ccccc1 (stereo not given),-3,-4,0,5,5,1
Cc1cccc(-c2oc3ccc(-c4ccc5c(c4)OCO5)cc3c2/C=C/c2ccc(N)cc2)c1,7,-1,1,9,0,-4
CCc1nc(N2CCCCC2)c2oc3ccccc3c2n1,-4,-7,-4,5,1,-7
C=CCNC(=O)c1c(O)c2cccc3c2n(c1=O)CCC3,-14,-3,6,16*,11,22
Cc1c(O)ccc2c(-c3ccccc3)cc(=O)oc12,8,1,11,-8,-11,-1
Clc1ccc(CSc2nnc(NC3=NCCCCC3)s2)cc1,33*,-5,1,-4,-16,6
CC(C)Oc1cccc(-c2cc(C(=O)N3CCN(c4ncccn4)CC3)c3ccccc3n2)c1,27*,6,15,-22,-6,34*
CS(=O)(=O)c1ccc(C(=O)OCC(=O)N2CCN(CCC3CCCCC3)CC2)cc1[N+](=O)[O-],3,-10,6,-14,-10,29*
CCOC(=O)c1sc(=S)n(-c2ccccc2)c1SC,51*,-7,-2,-18,-25,14
Cc1cc(/C=C2/NC(=O)NC2=O)c(C)n1-c1ccccn1,-1,-3,1,6,8,-9
CC(C1=C(CCN(C)C)Cc2ccccc21)c1ccccn1 (stereo not given),77*,-8,0,-10,-30,64*
CC(=O)c1ccc(OCC(O)COc2ccc(C(C)=O)cc2)cc1,-4,-2,8,1,1,-7
Cc1ccc(C(C(=O)NC2CCCCC2)N2CCCC2)cc1 (stereo not given),-7,-6,0,-10,-22,3
Cc1ccccc1S(=O)(=O)NC(=O)C1(C)CCN1C(=O)CC1CCCC1 (stereo not given),-16,0,1,6,12,-7
CCOc1ccccc1N1CN(CC)CNC1=S,-13,-3,1,-2,14,14
CN(C/C=C/c1ccccc1[N+](=O)[O-])Cc1ccccc1,55*,-10,0,-15,-30,35*
C/C(CCc1ccccc1)=N\NC(=O)CCc1ccccc1,-2,-7,-1,4,-2,-3
SMILES,CHRM1 antagonist,CHRM1 agonist,M4 ag,CHRM4 PAM,CHRM1 PAM,M4 antag
CC(=O)Nc1cccc(NC(=O)c2cc(-c3cccnc3)nc3ccc(Br)cc23)c1,42*,-5,27,-12,-22,31*
COc1ccc(NC(=O)C2Cc3c(-c4ccc(NC(C)=O)cc4)ccnc3O2)cc1OC (stereo not given),-17,1,1,0,12,3
N#CC(C#N)=C1C=CC=CN1/C(=C\c1ccco1)C(=O)c1ccc(-c2ccccc2)cc1,-5,-5,4,-9,0,27*
Cc1cccc(CCN2C(Nc3ccccc3)=NC[C@@H]2CC(C)C)c1,57*,53*,137*,-23,-36,59*
CCC(C(=O)Nc1ccc(C(=O)N2CCCC2)cc1)c1ccccc1 (stereo not given),13,18*,13,-8,-8,6
CN(C)C(CNC(=O)CCS(=O)(=O)c1ccccc1)c1ccccc1 (stereo not given),-7,-9,1,2,7,-2
COc1cc(NC(=O)C2=C(N3CCOCC3)/C(=C/c3ccc(Cl)cc3)CC2)cc(OC)c1OC,-6,-9,0,8,6,0
Nc1cc(S(=O)(=O)Nc2ccccc2Cl)ccc1N1CCOCC1,0,3,9,-15,-3,2
CC1Cc2ccccc2N1C(=O)COC(=O)CNC(=O)c1ccc(Br)o1 (stereo not given),-38,-4,1,2,13,15
COc1ccc(CN2CCCC(C(=O)c3ccc(SC)cc3)C2)cc1Cn1cccn1 (stereo not given),88*,-4,5,-51,-25,37*
Cc1occc1C(=O)N1CCC2(CCCN(Cc3ccc(F)c(F)c3)C2)C1 (stereo not given),65*,-7,0,-16,-24,18
COc1ccc(CCNC(=O)COC(=O)c2cc(S(=O)(=O)NCc3ccccc3)ccc2O)cc1OC,-16,-1,2,32*,12,19
Cc1ccc(C(=O)C(C)OC(=O)Cc2c[nH]c3ccccc23)cc1 (stereo not given),-2,-4,0,2,0,-3
COc1cccc(N2CCN(c3ncnc4c3cnn4-c3ccc(C)cc3C)CC2)c1,64*,3,26,-11,-23,47*
O=C1C(=O)N(CCCc2ccccc2)c2ccccc21,-14,18*,1,-5,6,11
O=C(NCC(c1ccco1)N1CCCCC1)C(c1ccccc1)c1ccccc1 (stereo not given),78*,-8,4,-16,-25,4
COC(=O)CCc1c(C)[nH]c(=S)[nH]c1=O,-34,8,1,8,21*,-3
CCOc1cc(/C=C2\CCC/C(=C\c3cc(Cl)c(O)c(OCC)c3)C2=O)cc(Cl)c1O,8,1,3,-23,1,47*
CCOC(=O)c1cc(C#N)c(SCC(=O)c2cc(C#N)c(SC)nc2C)nc1C,20,-4,0,-13,-8,14
CCOc1ccc(N(CC(=O)NCCc2ccccc2)C(=O)c2csnn2)cc1,-16,-4,2,16*,6,-29
NC(=O)c1ccc(-c2c(-c3ccccc3)sc3ccccc23)cc1,-2,-6,-1,10,9,2
CCOc1ccccc1OC(C)C(=O)Nc1ccc(S(=O)(=O)N2CCCC2)cc1 (stereo not given),-2,-6,4,-4,2,3
CC(C)CN(C(=O)CCC(=O)OC(C)C(=O)Nc1cccc(C#N)c1)c1c(N)n(CC(C)C)c(=O)[nH]c1=O (stereo not given),1,-4,1,9,2,-9

# Source: PubChem BioAssay (The Scripps Research Institute Molecular Screening Center)
